Many of the other results were omitted from the sample, so hits are more common in it than they were.
Dicer inh – blocks human Dicer maturation of pre-miR-21; 47,000 tested, 6% active; z-score at 25 µM; cat-ELCCA pre-miR-21 Dicer processing, chemiluminescence; hits give high values; Q9UPY3; in the data active = z-score above about 3, passing the limit was not always enough;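 also: plate controls were vehicle for no effect and no enzyme for full effect; higher signal means more uncleaved substrate so more Dicer inhibition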
Starred values were filed as active, the others as inactive.

SMILES	Dicer inh
Cn1cc(Cl)c(/C=C(\C#N)S(=O)(=O)C(C)(C)C)n1	4.2*
C(=C\c1ccc2c(c1)OCO2)/C1=NN(c2ccccc2)C(c2ccc3c(c2)OCO3)C1 (stereo not drawn)	0.21
COc1ccc(C(=O)CSc2n[nH]c(-c3ccco3)n2)cc1C	5.6*
Cc1nc2ccccc2c2c1C(=O)N(c1cccc(C(=O)OCC(=O)c3ccccc3)c1)C2=O	0.48
O=C1CC(c2ccccc2)c2cc(Cl)ccc2O1 (stereo not drawn)	2.1
COc1cccc(-n2c(N)c(C#N)c3ccc([N+](=O)[O-])cc3c2=O)c1	-0.03
Cc1ccc(C(=O)c2sc3nc(C)cc(-c4cccs4)c3c2N)cc1	-0.51
CC(C)Nc1nc(-c2c(F)cccc2Cl)cs1	-1.1
CSc1ccncc1C(=O)Nc1cc(Cl)cc(Cl)c1	-1.2
O=C(NC(=O)c1ccc(-c2cccs2)s1)SCc1cccs1	1.6
CC1=C(C(=O)OCC2CCCO2)C(c2cccc(O)c2)C2=C(CC(C)(C)CC2=O)N1 (stereo not drawn)	3.1*
COc1nccnc1NS(=O)(=O)c1ccc(NC(=O)c2cc(Cl)cc(Cl)c2)cc1	2.2
Cn1cccc1CNCC(O)C(F)(F)F (stereo not drawn)	-0.06
Cc1cc(N2C(=O)CC(C)CC2=O)no1	0.09
Cc1ccc(-c2nc(NC(=O)CSc3nnc(C)s3)ns2)cc1	1.9
Clc1ccc2c(c1)C1C=CCC1C(c1ccccc1)N2 (stereo not drawn)	23
Cc1ccc(C2CC(C(F)(F)F)n3nc(C(=O)NCc4c(C)nn(C)c4C)c(Cl)c3N2)cc1 (stereo not drawn)	-1.2
CCCCOC(=O)C1=C(C)NC2=C(C(=O)CCC2)C1c1ccc(OC)c(Br)c1 (stereo not drawn)	-0.67
O=C(Nc1ccc(F)c(Cl)c1)Oc1ccccc1	0.75
Cc1nnc(Nc2cccc(Cl)c2C)s1	3.4*
COC(=O)C1=C(C)NC(C)=C(C(=O)OC)C1c1cccc(C)n1	-0.04
COc1cccc(C2C(C(=O)OC3CCCC3)=C(C)NC3=C2C(=O)CC(c2ccccc2)C3)c1OC (stereo not drawn)	-0.47
CC(C)NC(=O)Nc1ccc(OCc2ncc(C(F)(F)F)cc2Cl)cc1	-1.7
COc1cc(C2C(C(=O)OC(C)C)=C(C)NC3=C2C(=O)CCC3)cc(Cl)c1O (stereo not drawn)	-1.4
COc1ccc(OC)c(C2SCCN2S(=O)(=O)c2ccc(F)cc2)c1 (stereo not drawn)	-0.82
SMILES	Dicer inh
COc1ccccc1N1CCN(C(=O)C(C)Oc2ccnc3c(C)ccc(C)c23)CC1 (stereo not drawn)	3.6*
CCOC(=O)c1cc(C(C)(C)C)[nH]c(=S)c1C#N	0.39
CC(C)c1ccc(C2/C(=C(\O)c3ccccc3)C(=O)C(=O)N2CCCN2CCOCC2)cc1 (stereo not drawn)	-0.59
CCOC(=O)c1c(C)oc2ccc(NS(=O)(=O)c3cccs3)cc12	-0.75
c1cncc(C2=NN3C(C2)c2ccccc2OC3c2cccs2)c1 (stereo not drawn)	-0.24
CCOc1ccc(C(Nc2ccccn2)c2ccc3ccc(C)nc3c2O)cc1 (stereo not drawn)	-2.3
Cc1ccc(S(=O)(=O)NNC(=S)Nc2ccccc2)cc1	0.06
COc1ccc(NC(=O)c2cc3n(n2)C(C(F)(F)F)CC(c2ccco2)N3)cc1OC (stereo not drawn)	-0.8
CCCCOc1ccc2c(=O)c(Oc3ccc(OC)cc3)coc2c1	-0.42
Cc1[nH]c2ccccc2c1C(=O)CSc1nnc(-c2cccs2)n1C	0.7
CCOC(=O)C(NCCc1ccccc1)(NC(=O)c1ccccc1Cl)C(F)(F)F (stereo not drawn)	0.12
CCOC(=O)CNC(=O)CC(=O)OCC	1.1
O=C(CC1(O)C(=O)N(CCc2ccccc2)c2ccc(Br)cc21)c1ccc2c(c1)OCO2 (stereo not drawn)	4.1*
CN(CCOC(=O)c1cc2ccccc2o1)C(C)(C)C	2.7
CN(C)/N=C(\NO)c1c(Cl)cccc1Cl	0.06
Clc1ccc(CSC2=NCN(C3CC3)CN2)cc1Cl	-1.8
COc1ccc(C2Oc3ccccc3C3CC(c4ccc(C)o4)=NN32)cc1OC (stereo not drawn)	-2
CCOC(=O)c1cnn(-c2ccccc2)c1NC(=O)Nc1ccccc1	4.1*
O=[N+]([O-])c1csc(C2Nc3ccccc3N2)c1	-0.88
c1cc(CN2CCN(Cc3ccncc3)CC2)ccn1	11
O=C1N/C(=N/N=C\c2[nH]ncc2Br)SC1c1ccccc1 (stereo not drawn)	3.4*
CN1C(=O)C(O)(CC(=O)c2ccc3c(c2)CCCC3)c2ccccc21 (stereo not drawn)	3.3*
CCOc1ccc(C2Nc3ccc4ncccc4c3C3=C2C(=O)CCC3)cc1 (stereo not drawn)	0.74
COc1ccc(O)c(C2=NN3C(C2)c2ccccc2OC3c2cc(OC)ccc2OC)c1 (stereo not drawn)	1.7
O=C(OCc1ccc2c(c1)OCO2)OCc1ccc2c(c1)OCO2	-0.25
SMILES	Dicer inh
Cc1ccc(C2C3=C(CC(c4ccc(Cl)cc4)CC3=O)Nc3ncnn32)cc1 (stereo not drawn)	0.34
Cn1c(=O)c2c(nc(NCCCO)n2Cc2ccc(Cl)cc2)n(C)c1=O	3.6*
COc1ccc(OC)c(C2C(C(=O)OCC(C)C)=C(C)NC3=C2C(=O)CC(c2cccs2)C3)c1 (stereo not drawn)	3.1*
FC(F)(F)c1cccnc1NCCNc1ncnc2scc(-c3ccccc3)c12	-1.3
COc1ccc(-c2nc3n(n2)C(c2cccc(OC)c2OC)C2=C(CC(C)(C)CC2=O)N3)cc1 (stereo not drawn)	2.3
CC1=C(C(=O)OC(C)C)C(c2cccc(Cl)c2)n2c(nc3ccccc32)N1 (stereo not drawn)	0.08
O=C(Oc1cccc2cccnc12)c1cccs1	2.2
Cc1cc(NS(=O)(=O)c2ccc(Nc3nc(-c4ccc(Cl)cc4)cs3)cc2)no1	2.9
Cc1ccc(O)c(C2=NN3C(C2)c2cc(Cl)ccc2OC3c2cccnc2)c1 (stereo not drawn)	-0.6
O=c1c2oc3nc(-c4ccccc4)cc(-c4ccco4)c3c2ncn1/N=C/c1ccc2c(c1)OCO2	2.1
Cc1cc(C)nc(NS(=O)(=O)c2ccc(NC(=O)Nc3ccc(OCc4ccccc4)cc3)cc2)n1	1.6
O=C(NCc1cccs1)c1cnn2c1NC(c1ccc(Br)cc1)CC2C(F)(F)F (stereo not drawn)	5.7*
Cn1c(SCc2nc(-c3ccccc3)no2)nnc1-c1ccco1	0.3
CCCOc1cccc(-c2nnc(N)s2)c1	2.3
COc1ccccc1N=C(N)SCc1ccccc1	5.9*
COc1cccc(-c2ccc(-c3noc(C)n3)c(OC)n2)c1	0.96
CCOC(=O)c1cnn(-c2c([N+](=O)[O-])c(C)nn2C)c1/N=C\N(C)C	-0.47
COc1ccc(C2C(C(=O)c3cccs3)=C(O)C(=O)N2CCCN(C)C)cc1 (stereo not drawn)	-0.27
COc1cc(C2C(C#N)=C(N)Oc3c2ccc2ccccc32)ccc1O (stereo not drawn)	8.4
CNC(=S)NNC(=O)CN1C(=O)CSc2ccc(C(F)(F)F)cc21	-0.71
CC1(C)Cc2c(c(-c3ccco3)nc3sc4c(N5CCCC5)ncnc4c23)CO1	-0.87
O=C(NNc1nc(-c2cccc([N+](=O)[O-])c2)cs1)c1ccccc1Cl	-0.14
N#C/C(=C\c1ccccc1Sc1ccc(Cl)cc1)S(=O)(=O)c1ccc(Cl)cc1	-1.6
O=C(CC1(O)C(=O)N(CCc2ccccc2)c2ccc(Br)cc21)c1ccncc1 (stereo not drawn)	3.6*
Cc1cccc(Nc2ncncc2C#N)c1C	3.7*
COCCN1C(=O)c2oc3ccc(C)cc3c(=O)c2C1c1ccc(O)c(OC)c1 (stereo not drawn)	-0.18
CCc1[nH]nc2c1C(c1ccc(F)cc1)C(C#N)=C(N)O2 (stereo not drawn)	-1.7
COC(=O)c1sc(-c2ccc(Cl)cc2)cc1NC(=O)c1cccnc1Oc1ccccc1	1.9
O=C(Nc1ccc(S(=O)(=O)N2CCCC2)cc1)C1c2ccccc2Oc2ccccc21	-0.97
O=C(Nc1cccc(Cl)c1)N1CCN(c2nsc3ccccc23)CC1	-0.99

Screens from PubChem.
